Measured values taken from PubChem BioAssay (Tox21).
Inconclusive results are not listed. Entries that show only a call come without a potency. Calls of active or inactive are those of the source. Calls follow the shape of the dose curve; as a rule, active = well fitted curve in the direction sought with a large enough effect in the repeat runs; inconclusive = weak or mixed curves; inactive = no such curve, though single readings can be large; an effect the other way counts as inactive or inconclusive.

Experiment: A CellTox Green Cytotoxicity Assay to monitor cytotoxicity in HEK293 cells - 8 hour (AID 1224884); also: nearly all actives have a fitted effect of over 35% in size
Conditions: CellTox Green fluorescence; series mostly up to 76.8 µM
Summary of the method: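 Seeding of HEK293 cells together with cytotoxicity dye preceded a 5 h incubation at 37 C/5% CO2. Test compounds in DMSO were then added and fluorescence monitored across 40 h.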

Q: With `CN1Cc2cc(C(=O)N3CCC(C4CCNCC4)CC3)ccc2NC(CC(=O)O)C1=O` (stereo not given) as the compound, how does the Potency read?
A: inactive

Q: With `CC(=O)NO` as the compound, how does the Potency read?
A: inactive

Q: With `CC(=O)[O][Al][O]C(C)=O` as the compound, how does the Potency read?
A: inactive

Q: With `Cc1nn(C)c(Oc2ccccc2)c1/C=N/OCc1ccc(C(=O)OC(C)(C)C)cc1` as the compound, how does the Potency read?
A: inactive

Q: For `O=C1OC(CN2CCOCC2)CN1/N=C/c1ccc([N+](=O)[O-])o1` (stereo not given), which Potency is on record?
A: inactive

Q: Which Potency does the source give for `COCCCN1CCC(NC(=O)c2cc(Cl)c(N)c3c2OCC3)CC1` here?
A: inactive

Q: Which Potency does the source give for `C1CCCNCCC1` here?
A: inactive

Q: With `CCC(Cl)CCC(Cl)C(Cl)CC(Cl)C(Cl)C(Cl)CCl` (stereo not given) as the compound, how does the Potency read?
A: inactive

Q: With `CCCCC(CC)COC(=O)COc1ccc(Cl)cc1Cl` (stereo not given) as the compound, how does the Potency read?
A: inactive

Q: With `CCC(C)O` (stereo not given) as the compound, how does the Potency read?
A: inactive

Q: For `C[C@@H](c1ncncc1F)C(O)(Cn1cncn1)c1ccc(F)cc1F` (stereo not given in full), which Potency is on record?
A: inactive

Q: Which Potency does the source give for `CC(C)(C)OCC1CO1` (stereo not given) here?
A: inactive

Q: Which Potency does the source give for `COS(=O)(=O)C(F)(F)F` here?
A: inactive

Q: With `C[Si](C)(CCCN)O[Si](C)(C)CCCN` as the compound, how does the Potency read?
A: inactive

Q: With `O=C1OC(=O)C2C3C=CC(C3)C12` (stereo not given) as the compound, how does the Potency read?
A: inactive

Q: Which Potency does the source give for `CC(C)(C)Cl` here?
A: inactive

Q: For `Cc1ccc(C(C)OC(=O)C2(C)CCC(C(=O)O)C2(C)C)cc1` (stereo not given), which Potency is on record?
A: inactive

Q: Which cytotoxicity increase does the source give for `CC(CSC(=O)c1ccccc1)C(=O)N1C[C@@H](Sc2ccccc2)C[C@H]1C(=O)O` (stereo not given in full) here?
A: 0.0018% [at 15.8 µM] (inactive)

Q: With `O=C(NCCO[N+](=O)[O-])c1cccnc1` as the compound, how does the Potency read?
A: inactive

Q: With `CN(C)CCN(Cc1ccsc1)c1ccccn1` as the compound, how does the Potency read?
A: inactive

Q: Which Potency does the source give for `Nc1cc(C(=O)O)c(O)c(S(=O)(=O)O)c1` here?
A: inactive

Q: For `O=S(c1cc(Cl)cc(Cl)c1O)c1cc(Cl)cc(Cl)c1O`, which Potency is on record?
A: inactive

Q: Which Potency does the source give for `COC(=O)c1ccc(I)cc1S(=O)(=O)NC(=O)Nc1nc(C)nc(OC)n1` here?
A: inactive

Q: Which Potency does the source give for `C[C@H]1C[C@H]2[C@@H]3CCC4=CC(=O)C=C[C@]4(C)[C@@]3(Cl)[C@@H](O)C[C@]2(C)[C@@]1(O)C(=O)CO` here?
A: inactive

Q: With `CC(C)Nc1ccc(NC(C)C)c2c1C(=O)c1ccccc1C2=O` as the compound, how does the Potency read?
A: inactive

Q: With `CC(C)OC(=O)C(C)N(C(=O)c1ccccc1)c1ccc(F)c(Cl)c1` (stereo not given) as the compound, how does the Potency read?
A: inactive

Q: For `CC(C)(CO)[N+](=O)[O-]`, which Potency is on record?
A: inactive

Q: Which Potency does the source give for `COc1ccc(C(=O)N2CCN(CC(=O)N3CCOCC3)CC2)cc1` here?
A: inactive

Q: For `O=C(O)c1ccccc1Cl`, which Potency is on record?
A: inactive

Q: For `CCCCCCCC#N`, which Potency is on record?
A: inactive

Q: Which Potency does the source give for `CCCCc1ncc(/C=C(\Cc2cccs2)C(=O)O)n1Cc1ccc(C(=O)O)cc1` here?
A: inactive

Q: For `CC1(c2ccccc2)OC(C(=O)O)=CC1=O` (stereo not given), which Potency is on record?
A: inactive

Q: Which cytotoxicity increase does the source give for `NC(N)=NCCC[C@H](N)C(=O)O` here?
A: -18% [at 6.97 µM] (inactive)

Q: For `CC/C=C\CCOC(=O)CC`, which Potency is on record?
A: inactive

Q: Which Potency does the source give for `CN1CCN(C(c2ccccc2)c2ccccc2)CC1` here?
A: inactive

Experiment: qHTS RealTime-Glo MT Cell Viability Assay in HepG2 cells - 16 hour (AID 1224885); also: nearly all actives have a fitted effect of over 50% in size
Conditions: RealTime-Glo luminescence; series mostly up to 76.8 µM
Summary of the method: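 qHTS, HepG2, 600 cells/well, RealTime-Glo (NanoLuc + prosubstrate) added with cells; 5 h preincubation; DMSO compound addition; 37 C; luminescence at 0/8/16/24/32/40 h.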

Q: Which Potency does the source give for `CN1Cc2cc(C(=O)N3CCC(C4CCNCC4)CC3)ccc2NC(CC(=O)O)C1=O` (stereo not given) here?
A: inactive

Q: With `CC(=O)NO` as the compound, how does the Potency read?
A: inactive

Q: Which Potency does the source give for `CC(=O)[O][Al][O]C(C)=O` here?
A: inactive

Q: Which Potency does the source give for `Cc1nn(C)c(Oc2ccccc2)c1/C=N/OCc1ccc(C(=O)OC(C)(C)C)cc1` here?
A: inactive

Q: For `O=C1OC(CN2CCOCC2)CN1/N=C/c1ccc([N+](=O)[O-])o1` (stereo not given), which Potency is on record?
A: inactive

Q: For `COCCCN1CCC(NC(=O)c2cc(Cl)c(N)c3c2OCC3)CC1`, which Potency is on record?
A: inactive

Q: With `C1CCCNCCC1` as the compound, how does the Potency read?
A: inactive

Q: Which Potency does the source give for `CCC(Cl)CCC(Cl)C(Cl)CC(Cl)C(Cl)C(Cl)CCl` (stereo not given) here?
A: inactive

Q: With `CCCCC(CC)COC(=O)COc1ccc(Cl)cc1Cl` (stereo not given) as the compound, how does the Potency read?
A: inactive

Q: With `CCC(C)O` (stereo not given) as the compound, how does the Potency read?
A: inactive

Q: Which Potency does the source give for `C[C@@H](c1ncncc1F)C(O)(Cn1cncn1)c1ccc(F)cc1F` (stereo not given in full) here?
A: inactive

Q: With `CC(C)(C)OCC1CO1` (stereo not given) as the compound, how does the Potency read?
A: inactive

Q: Which Potency does the source give for `COS(=O)(=O)C(F)(F)F` here?
A: inactive

Q: Which Potency does the source give for `C[Si](C)(CCCN)O[Si](C)(C)CCCN` here?
A: inactive

Q: Which Potency does the source give for `O=C1OC(=O)C2C3C=CC(C3)C12` (stereo not given) here?
A: inactive

Q: With `CC(C)(C)Cl` as the compound, how does the Potency read?
A: inactive

Q: Which Potency does the source give for `Cc1ccc(C(C)OC(=O)C2(C)CCC(C(=O)O)C2(C)C)cc1` (stereo not given) here?
A: inactive

Q: With `CC(CSC(=O)c1ccccc1)C(=O)N1C[C@@H](Sc2ccccc2)C[C@H]1C(=O)O` (stereo not given in full) as the compound, how does the activity change, negative = cytotoxic read?
A: 2.9% [at 15.8 µM] (inactive)

Q: For `O=C(NCCO[N+](=O)[O-])c1cccnc1`, which Potency is on record?
A: inactive

Q: With `CN(C)CCN(Cc1ccsc1)c1ccccn1` as the compound, how does the Potency read?
A: inactive

Q: With `Nc1cc(C(=O)O)c(O)c(S(=O)(=O)O)c1` as the compound, how does the Potency read?
A: inactive

Q: With `O=S(c1cc(Cl)cc(Cl)c1O)c1cc(Cl)cc(Cl)c1O` as the compound, how does the Potency read?
A: inactive

Q: With `COC(=O)c1ccc(I)cc1S(=O)(=O)NC(=O)Nc1nc(C)nc(OC)n1` as the compound, how does the Potency read?
A: inactive

Q: For `C[C@H]1C[C@H]2[C@@H]3CCC4=CC(=O)C=C[C@]4(C)[C@@]3(Cl)[C@@H](O)C[C@]2(C)[C@@]1(O)C(=O)CO`, which Potency is on record?
A: inactive

Q: For `CC(C)Nc1ccc(NC(C)C)c2c1C(=O)c1ccccc1C2=O`, which Potency is on record?
A: inactive

Q: Which Potency does the source give for `CC(C)OC(=O)C(C)N(C(=O)c1ccccc1)c1ccc(F)c(Cl)c1` (stereo not given) here?
A: inactive

Q: With `CC(C)(CO)[N+](=O)[O-]` as the compound, how does the Potency read?
A: inactive

Q: Which Potency does the source give for `COc1ccc(C(=O)N2CCN(CC(=O)N3CCOCC3)CC2)cc1` here?
A: inactive

Q: For `O=C(O)c1ccccc1Cl`, which Potency is on record?
A: inactive

Q: For `CCCCCCCC#N`, which Potency is on record?
A: inactive

Q: For `CCCCc1ncc(/C=C(\Cc2cccs2)C(=O)O)n1Cc1ccc(C(=O)O)cc1`, which Potency is on record?
A: inactive

Q: For `CC1(c2ccccc2)OC(C(=O)O)=CC1=O` (stereo not given), which Potency is on record?
A: inactive

Q: With `NC(N)=NCCC[C@H](N)C(=O)O` as the compound, how does the activity change, negative = cytotoxic read?
A: 0.73% [at 6.97 µM] (inactive)

Q: Which Potency does the source give for `CC/C=C\CCOC(=O)CC` here?
A: inactive

Q: Which Potency does the source give for `CN1CCN(C(c2ccccc2)c2ccccc2)CC1` here?
A: inactive
